# Only a selection was taken, and the strongest signals are over-represented in it overall.
# B1: SialidaseA (Arthrobacter ureafaciens) (protein)
# chain: MRSNSTSAPSLVRRAATGVLTCAVSIGLLAGLGLPAQAAPTPPNSPTLPPGSFSETNLAADRTAANFFYRIPALTYLGNDVVLAAWDGRPGSAADAPNPNSIVQRRSTDGGKTWGPVQVIAAGHVADASGPRYGYSDPSYIYDAEANKVFAFFVYSKDQGFGGSQFGNDDADRNVISSAVIESSDAGVTWSQPRLITSVTKPGTSKTNPAAGDVRSNFASSGEGIQLKYGPHKGRLIQQYAGDVRQADGSNKIQAYSVYSDDHGVTWHKGANVGDRMDENKTVELSDGRVLLNSRDNANRGYRKVAVSTDGGATYGPVSQDTELPDPANNGAIARMFPNAAQGSADAKKLIFTNANSKTGRENVSARVSCDDGETWPGVRTIRSGFSAYSTVTRLADGKFGVLYEGNYTDNMPFATFDDAWLNYVCAPLAVPAVNIAPSATQEVPVTVTNQEATTLSGATATVYTPSGWSATTVPVPDVAPGASVTVTVALTAPADASGPRSLNAAFTTADGRVSQFTFTATTPVAPQVGLTITGSAPARDVAANPYQAGDVLGYTLNVKSTANVAANSVPLTGTFDSGFLPPAAPNCRYNNLAAGASYNCTTAKHTITAADMERGYFVPEATFSITSTTTPSLTKTVQFTGAAVALRDGLISADISGARTDVGRDLATRPYAAGELVPYAFTVKNTSPFVEQVVPTAGNFSPFLPAGAGNCRYLSLPAGQSYECATPRHAVTAEEVEQGFFVPDTTWEVSAAGQSTRTYRINGGEVDLLVRDAALSATVVAEWKDADGDRFASAGDPVTFTYTVGNAGNVALTGLEAPDAGISLPFLAPGDTATATREHVLTAADVAGGSLAASAFEATARNGSKEVTATAEGQPLELKVQPAQPSKEPELTVQDLEDQTPPFDLGTAFKYRTGQKVSLAGLEYGQWYYVYLNKTGYRLGWMFPTTGDTVEFILPPEVRNGRDDVVVLDKDGRRVSFDRLQVTPKGEKI
# What was measured:
# Test in all cases: glycan array binding signal (z-score within array); higher = stronger binding
# Settings in all cases: glycan notation: IUPAC condensed, linker removed
# [1] = biological target: Man(a1-3)[Man(a1-6)]Man(a1-6)[Man(a1-3)]Man(b1-4)GlcNAc(b1-4)GlcNAc
# Outline: (§1)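 Columns mapping to the same glycan were averaged after glycan names were converted to IUPAC-condensed notation. The data come from 3228 arrays in the Consortium for Functional Glycomics database, limited to those with an available protein sequence. Binding is reported as a within-array Z-score averaged across arrays of one protein sequence and across linkers.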
# [2] = biological target: Neu5Ac(a2-3)Gal(b1-3)GlcNAc(b1-3)GalNAc
# Outline: as §1
# [3] = biological target: Neu5Ac(a2-3)Gal(b1-4)GlcNAc(b1-2)Man(a1-3)[Neu5Ac(a2-3)Gal(b1-4)GlcNAc(b1-2)Man(a1-6)]Man(b1-4)GlcNAc(b1-4)GlcNAc
# Outline: as §1
# [4] = biological target: Neu5Ac(a2-3)Gal(b1-4)GlcNAc(b1-2)Man(a1-3)[Neu5Ac(a2-3)Gal(b1-4)GlcNAc(b1-2)Man(a1-6)]Man(b1-4)GlcNAc(b1-4)[Fuc(a1-6)]GlcNAc
# Outline: as §1
# [5] = biological target: Neu5Ac(a2-3)Gal(b1-4)GlcNAc(b1-3)Gal(b1-4)GlcNAc(b1-2)Man(a1-3)[Neu5Ac(a2-3)Gal(b1-4)GlcNAc(b1-3)Gal(b1-4)GlcNAc(b1-2)Man(a1-6)]Man(b1-4)GlcNAc(b1-4)GlcNAc
# Outline: as §1
# [6] = biological target: Neu5Ac(a2-3)Gal(b1-4)GlcNAc(b1-3)Gal(b1-4)GlcNAc(b1-3)GalNAc
# Outline: as §1
# [7] = biological target: Neu5Ac(a2-3)Gal(b1-4)GlcNAc(b1-3)[Neu5Ac(a2-3)Gal(b1-4)GlcNAc(b1-6)]GalNAc
# Outline: as §1
# [8] = biological target: Neu5Ac(a2-3)Gal(b1-4)[Fuc(a1-3)]GlcNAc(b1-3)Gal(b1-4)GlcNAc
# Outline: as §1
# [9] = biological target: Neu5Ac(a2-3)Gal(b1-4)[Fuc(a1-3)]GlcNAc(b1-3)GalNAc
# Outline: as §1
# [10] = biological target: Neu5Ac(a2-3)[GalNAc(b1-4)]Gal(b1-4)GlcNAc
# Outline: as §1
# [11] = biological target: Neu5Ac(a2-6)Gal(b1-4)GlcNAc(b1-2)Man(a1-3)Man(b1-4)GlcNAc(b1-4)GlcNAc
# Outline: as §1
# [12] = biological target: Neu5Ac(a2-6)Gal(b1-4)GlcNAc(b1-2)Man(a1-3)[Man(a1-6)]Man(b1-4)GlcNAc(b1-4)GlcNAc
# Outline: as §1
# [13] = biological target: Neu5Ac(a2-6)Gal(b1-4)GlcNAc(b1-2)Man(a1-3)[Neu5Ac(a2-3)Gal(b1-4)GlcNAc(b1-2)Man(a1-6)]Man(b1-4)GlcNAc(b1-4)GlcNAc
# Outline: as §1
# [14] = biological target: Neu5Ac(a2-6)Gal(b1-4)GlcNAc(b1-2)Man(a1-3)[Neu5Ac(a2-6)Gal(b1-4)GlcNAc(b1-2)Man(a1-6)]Man(b1-4)GlcNAc(b1-4)[Fuc(a1-6)]GlcNAc
# Outline: as §1
# [15] = biological target: Neu5Ac(a2-6)Gal(b1-4)GlcNAc(b1-2)Man(a1-6)Man(b1-4)GlcNAc(b1-4)GlcNAc
# Outline: as §1
# [16] = biological target: Neu5Ac(a2-6)Gal(b1-4)GlcNAc(b1-2)Man(a1-6)[Gal(b1-4)GlcNAc(b1-2)Man(a1-3)]Man(b1-4)GlcNAc(b1-4)GlcNAc
# Outline: as §1
# [17] = biological target: Neu5Ac(a2-6)Gal(b1-4)GlcNAc(b1-2)Man(a1-6)[GlcNAc(b1-2)Man(a1-3)]Man(b1-4)GlcNAc(b1-4)GlcNAc
# Outline: as §1
# [18] = biological target: Neu5Ac(a2-6)Gal(b1-4)GlcNAc(b1-2)Man(a1-6)[Man(a1-3)]Man(b1-4)GlcNAc(b1-4)GlcNAc
# Outline: as §1
# [19] = biological target: Neu5Ac(a2-6)Gal(b1-4)GlcNAc(b1-3)Gal(b1-4)GlcNAc(b1-3)[Neu5Ac(a2-6)Gal(b1-4)GlcNAc(b1-3)Gal(b1-4)GlcNAc(b1-6)]GalNAc
# Outline: as §1
# [20] = biological target: Neu5Ac(a2-6)Gal(b1-4)GlcNAc(b1-3)Gal(b1-4)[Fuc(a1-3)]GlcNAc(b1-3)Gal(b1-4)[Fuc(a1-3)]GlcNAc
# Outline: as §1
# [21] = biological target: Neu5Ac(a2-6)Gal(b1-4)GlcNAc(b1-3)[Neu5Ac(a2-6)Gal(b1-4)GlcNAc(b1-6)]GalNAc
# Outline: as §1
# [22] = biological target: Neu5Ac(a2-6)Gal(b1-4)GlcNAc(b1-6)GalNAc
# Outline: as §1
# [23] = biological target: Neu5Ac(a2-6)GlcNAc(b1-4)GlcNAc(b1-4)GlcNAc
# Outline: as §1
# [24] = biological target: Neu5Ac(a2-8)Neu5Ac(a2-3)[Gal(b1-3)GalNAc(b1-4)]Gal(b1-4)Glc
# Outline: as §1
# [25] = biological target: Neu5Gc(a2-3)Gal(b1-4)GlcNAc(b1-3)Gal(b1-4)GlcNAc(b1-2)Man(a1-3)[Neu5Gc(a2-3)Gal(b1-4)GlcNAc(b1-3)Gal(b1-4)GlcNAc(b1-2)Man(a1-6)]Man(b1-4)GlcNAc(b1-4)GlcNAc
# Outline: as §1
binder,measurement,setting,value
B1,glycan array binding signal (z-score),[1],-0.278
same,glycan array binding signal (z-score),[2],-0.321
same,glycan array binding signal (z-score),[3],-0.915
same,glycan array binding signal (z-score),[4],3.28
same,glycan array binding signal (z-score),[5],0.256
same,glycan array binding signal (z-score),[6],-0.013
same,glycan array binding signal (z-score),[7],1.16
same,glycan array binding signal (z-score),[8],2.56
same,glycan array binding signal (z-score),[9],1.91
same,glycan array binding signal (z-score),[10],0.486
same,glycan array binding signal (z-score),[11],3.4
same,glycan array binding signal (z-score),[12],3.4
same,glycan array binding signal (z-score),[13],2.86
same,glycan array binding signal (z-score),[14],3.44
same,glycan array binding signal (z-score),[15],3.28
same,glycan array binding signal (z-score),[16],3.95
same,glycan array binding signal (z-score),[17],3.32
same,glycan array binding signal (z-score),[18],3.29
same,glycan array binding signal (z-score),[19],3.49
same,glycan array binding signal (z-score),[20],3.65
same,glycan array binding signal (z-score),[21],3.9
same,glycan array binding signal (z-score),[22],-0.534
same,glycan array binding signal (z-score),[23],-0.274
same,glycan array binding signal (z-score),[24],-0.131
same,glycan array binding signal (z-score),[25],1.3

# Reference: the supplement of paper PMC8728848
